Test results taken from PubChem BioAssay.
The source made the active and inactive calls.

What was measured:
[1] = anti-His antibody binders, primary screen, artefact control for SMM control protein annotation, biochemical, small-molecule microarray, 635 nm fluorescence (AID 1128); details: anti-His Alexa647 antibody binding, higher = more signal;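 further: score merges feature fluorescence with signal-to-noise for each printed compound spot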
[2] = system: Human papillomavirus type 1a E7 protein (residues 1-88); test: HPV1a E7 small-molecule binders, primary screen, biochemical, small-molecule microarray, residues 1-88, 635 nm (AID 1129); details: small-molecule microarray binding, fluorescence 635 nm; higher = more signal
[3] = target: Focal adhesion kinase 1 (Homo sapiens) (UniProt Q05397); test: small-molecule microarray binders of FAK, primary screen, biochemical, 635/667 nm fluorescence, BSA, DTT (AID 1130); details: PTK2 binding, 635 nm fluorescence, higher = more signal;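 further: composite of spot emission at 667 nm and signal to noise over triplicate slides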
Chain of Focal adhesion kinase 1 (Homo sapiens) (Q05397 whole entry, looked up): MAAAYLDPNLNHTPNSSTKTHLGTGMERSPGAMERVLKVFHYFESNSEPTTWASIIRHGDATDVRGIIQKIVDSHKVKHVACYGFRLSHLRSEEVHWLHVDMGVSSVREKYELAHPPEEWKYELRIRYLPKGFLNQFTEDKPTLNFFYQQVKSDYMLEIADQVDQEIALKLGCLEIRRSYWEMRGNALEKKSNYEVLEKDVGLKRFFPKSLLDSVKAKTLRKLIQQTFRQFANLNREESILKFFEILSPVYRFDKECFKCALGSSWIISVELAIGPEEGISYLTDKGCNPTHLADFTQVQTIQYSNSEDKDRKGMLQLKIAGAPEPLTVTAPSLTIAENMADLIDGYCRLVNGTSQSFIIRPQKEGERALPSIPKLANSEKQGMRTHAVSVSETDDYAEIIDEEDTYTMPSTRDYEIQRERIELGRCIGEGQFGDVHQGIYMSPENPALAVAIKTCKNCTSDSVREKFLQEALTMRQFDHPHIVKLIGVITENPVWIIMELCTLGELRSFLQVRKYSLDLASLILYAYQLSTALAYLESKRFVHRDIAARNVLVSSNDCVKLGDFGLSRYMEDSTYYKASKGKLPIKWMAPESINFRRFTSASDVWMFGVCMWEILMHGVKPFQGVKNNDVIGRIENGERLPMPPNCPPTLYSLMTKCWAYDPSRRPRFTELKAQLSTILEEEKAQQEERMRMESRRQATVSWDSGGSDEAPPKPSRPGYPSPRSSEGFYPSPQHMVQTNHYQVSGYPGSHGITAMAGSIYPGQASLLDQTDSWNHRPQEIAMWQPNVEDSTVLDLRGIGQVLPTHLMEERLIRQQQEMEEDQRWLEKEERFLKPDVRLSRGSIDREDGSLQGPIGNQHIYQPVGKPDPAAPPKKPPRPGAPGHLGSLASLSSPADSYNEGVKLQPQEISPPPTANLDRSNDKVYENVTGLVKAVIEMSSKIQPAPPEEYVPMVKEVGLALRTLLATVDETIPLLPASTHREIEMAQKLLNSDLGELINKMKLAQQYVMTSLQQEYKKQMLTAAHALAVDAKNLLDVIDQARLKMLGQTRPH

[4] = system: Fibrinogen (Alexa647-labelled); test: fibrinogen binders on compound microarrays, profiling panel, artefact control for SMM control-protein annotation, biochemical, small-molecule microarray, 635/667 nm fluorescence (AID 1131); details: fibrinogen-A647 binding fluorescence, higher = more signal;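 further: z-score merges 667 nm fluorescence with per-spot signal-to-noise over triplicate slides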
[5] = target: Follistatin (Homo sapiens) (UniProt P19883); test: follistatin binders on small-molecule microarrays, primary screen, biochemical, small-molecule microarray, 635/667 nm fluorescence (AID 1132); details: FST binding, 635 nm fluorescence, higher = more signal
Chain of Follistatin (Homo sapiens) (P19883 whole entry, looked up): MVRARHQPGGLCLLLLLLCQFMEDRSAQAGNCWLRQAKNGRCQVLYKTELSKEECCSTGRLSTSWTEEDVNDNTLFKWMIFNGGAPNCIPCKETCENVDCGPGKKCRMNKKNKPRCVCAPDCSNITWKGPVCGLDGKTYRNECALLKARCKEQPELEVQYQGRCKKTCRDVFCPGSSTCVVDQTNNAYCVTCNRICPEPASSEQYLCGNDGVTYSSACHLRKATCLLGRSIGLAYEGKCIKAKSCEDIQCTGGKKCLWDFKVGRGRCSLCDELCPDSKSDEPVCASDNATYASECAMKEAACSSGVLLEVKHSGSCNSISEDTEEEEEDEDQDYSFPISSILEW

[6] = target: Fibroblast growth factor 2 (Homo sapiens) (UniProt P09038); test: FGF2 binders on small-molecule microarrays, primary screen, biochemical, small-molecule microarray, 635/667 nm fluorescence (AID 1133); details: small-molecule microarray binding, FGF2, fluorescence 635/667; higher = more signal
Chain of Fibroblast growth factor 2 (Homo sapiens) (P09038 whole entry, looked up): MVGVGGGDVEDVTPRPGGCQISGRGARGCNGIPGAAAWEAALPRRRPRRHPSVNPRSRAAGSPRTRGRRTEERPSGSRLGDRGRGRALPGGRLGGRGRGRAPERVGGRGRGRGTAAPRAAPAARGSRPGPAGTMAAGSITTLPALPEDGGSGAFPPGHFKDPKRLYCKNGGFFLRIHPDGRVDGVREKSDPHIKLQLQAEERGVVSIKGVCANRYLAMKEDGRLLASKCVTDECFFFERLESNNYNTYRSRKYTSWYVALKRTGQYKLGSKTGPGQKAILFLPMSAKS

[7] = mitochondrial membrane potential change in A549 cells, profiling panel, cell-based, JC-1 fluorescence, basal, 24 h, 100 nL (AID 1138); details: higher = more signal;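 further: A549 lung adenocarcinoma cells under basal conditions with no added stimulus; test concentration not given here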
Lefty1 = Lefty1 binders on small-molecule microarrays, primary screen, biochemical, small-molecule microarray, 635/667 nm fluorescence (AID 1139); details: small-molecule microarray binding, fluorescence 635/667; higher = more signal
[8] = system: wheat germ agglutinin (Triticum aestivum), Alexa647-labelled; test: wheat germ agglutinin binders on compound microarrays, profiling panel, artefact control for SMM control-protein annotation, biochemical, small-molecule microarray, 635/667 nm fluorescence (AID 1140); details: WGA-A647 binding, 635 nm fluorescence, higher = more signal;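 further: score merges 667 nm feature emission with signal to noise over triplicate slides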
[9] = target: Luciferin 4-monooxygenase (Photinus pyralis) (UniProt P08659); test: firefly luciferase enzyme inhibitors, primary screen, biochemical, luminescence, purified enzyme, 2006 set (AID 1141); details: SteadyGlo luminescence, 30 min, higher = more signal, called active from +8 up or from −8 down;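 further: cell-free assay with purified firefly luciferase at 100 ng per well in PBS; test concentration not given here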
Chain of Luciferin 4-monooxygenase (Photinus pyralis) (P08659 whole entry, looked up): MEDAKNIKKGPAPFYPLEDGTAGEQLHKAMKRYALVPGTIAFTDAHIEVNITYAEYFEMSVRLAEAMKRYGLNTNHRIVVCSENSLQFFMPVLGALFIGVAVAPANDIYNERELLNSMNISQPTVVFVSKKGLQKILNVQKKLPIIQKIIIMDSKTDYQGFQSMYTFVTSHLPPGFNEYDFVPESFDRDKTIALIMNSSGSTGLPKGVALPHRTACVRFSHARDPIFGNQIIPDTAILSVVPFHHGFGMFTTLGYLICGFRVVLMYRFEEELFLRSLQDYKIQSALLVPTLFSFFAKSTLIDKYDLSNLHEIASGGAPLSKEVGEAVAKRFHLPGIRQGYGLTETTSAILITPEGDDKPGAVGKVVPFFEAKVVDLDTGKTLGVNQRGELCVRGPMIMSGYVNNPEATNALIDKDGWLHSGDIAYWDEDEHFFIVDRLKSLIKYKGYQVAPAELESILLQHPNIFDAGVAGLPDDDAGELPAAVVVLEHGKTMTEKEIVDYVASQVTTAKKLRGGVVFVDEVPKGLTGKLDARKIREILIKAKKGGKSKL

SMILES	composite z-score [1]	composite z-score [2]	composite z-score [3]	composite z-score [4]	composite z-score [5]	composite z-score [6]	z-score [7]	composite z-score (Lefty1)	composite z-score [8]	z-score [9]
CCCNC(=O)OC[C@H]1O[C@H](CCON=C(C)C)C=C[C@@H]1Oc1ccc(OC)cc1	1.82	-0.124	0.105	0.448	-0.132	-0.245	-0.218	0.0114	-0.0321	-0.129 (inactive)
CO[C@@H]1COC(=O)CC=C[C@@H](C)[C@H](OC)COC(=O)[C@@H](C)COC(=O)CC=C[C@H]1C	-0.227	-1.38	-0.482	-1.39	1.18	0.867	1.2	1.24	-0.839	-0.798 (inactive)
CC(C)=CCCC(C)=CCON=C1C[C@@H](O)[C@@H](O)[C@@H]2[C@@H]3C(=O)N(C[C@@H]4CCCO4)C(=O)[C@@H]3CC[C@H]12	1.39	1.13	0.349	0.499	1.13	0.945	-0.773	1.24	0.572	0.217 (inactive)
CC(C)=CCCC(C)=CCON=C1C[C@@H](O)[C@@H](O)[C@@H]2[C@@H]3C(=O)N(C(C)(C)C)C(=O)[C@@H]3CC[C@H]12	-0.119	0.635	-0.0868	0.199	0.329	0.248	-0.0133	0.536	-0.849	0.0533 (inactive)
C=CC[C@@H]1C=C[C@H](ON=C(C)CCC(=O)OC[C@H]2O[C@H](c3ccccc3)C=C[C@@H]2Oc2ccc(OC)cc2)[C@@H](CO)O1	0.14	-0.214	0.261	-1.43	-0.398	0.121	-0.217	0.443	0.104	-0.506 (inactive)
CCCCC#C[C@@H]1C=C[C@H](Oc2cc(OC)c(OC)c(OC)c2)[C@@H](COC(=O)OCC)O1	0.054	-0.637	-0.253	0.388	0.135	0.265	2.36	0.386	-0.0925	-1.12 (inactive)
O=C1C[C@@H](O)[C@@H](O)[C@@H]2[C@@H]3C(=O)N(C[C@@H]4CCCO4)C(=O)[C@@H]3CC[C@@H]12	0.318	0.476	0.181	0.517	0.848	0.657	0.52	0.42	0.208	-0.658 (inactive)
CC(CCN1CCCc2nc(C)c(C)cc21)=NO[C@@H](C)c1cc(-c2c(C)cc(C)cc2C)no1	1.4	0.314	0.514	0.745	0.427	0.388	1.91	0.643	0.605	0.0678 (inactive)
COC(=O)CC=C[C@@H](C)[C@@H]1C=C[C@H](O)[C@@H](CO)O1	-0.29	0.392	-0.281	0.201	1.04	0.413	0.204	0.767	-0.375	-0.203 (inactive)
COc1ccc(O[C@H]2C=C[C@@H](c3ccccc3)O[C@@H]2CON=C(C)C)cc1	-0.732	-1.11	0.433	0.152	0.234	-0.287	-0.541	-0.0027	0.938	0.409 (inactive)
COC(=O)[C@H](C)NC(=O)CCC1CC(OC(=O)NCCc2ccc(F)cc2)CC2(CCCC(COC(=O)NCc3cccc(C(F)(F)F)c3)O2)O1 (stereo not given in full)	0.158	0.637	0.145	0.563	1.19	0.617	-0.0843	1.43	0.0337	0.0641 (inactive)
C#CCCCON=C1C[C@@H](O)[C@@H](O)[C@@H]2[C@@H]3C(=O)N(c4cccc(Oc5ccccc5)c4)C(=O)[C@@H]3CC[C@H]12	0.247	-0.936	-0.427	-1.13	-0.446	-0.455	0.8	-0.275	0.272	0.134 (inactive)
CC(=O)O[C@H]1C2=CO[C@H](C)[C@H]3[C@H]4C5=C([C@H](O)[C@H]6O[C@H]6C5=O)[C@H](OC4C)[C@@]23C(=O)[C@@H]2O[C@@H]21 (stereo not given in full)	-0.497	0.121	-0.703	-0.331	-0.436	1.35	-0.837	0.0873	-0.515	-0.413 (inactive)
O=c1n(Cc2cc3c(cc2Cl)OCO3)c(=O)n2n1CC[C@@H]1C(=NOC[C@@H](O)COCc3ccco3)[C@H]3O[C@H]3[C@@H](O)[C@@H]12	0.0465	0.642	-0.0676	0.354	0.568	0.546	-0.15	0.414	0.004	-0.357 (inactive)
O=C1[C@H]2[C@H]3[C@H](O)[C@H](O)CC(=NOC[C@@H](O)COCc4ccco4)[C@@H]3CC[C@H]2C(=O)N1C[C@@H]1CCCO1	0.142	-0.12	-0.288	-0.652	0.907	1.34	-0.00687	1.17	-0.559	0.31 (inactive)
CC=CC1=C(CO)C(=O)[C@@H]2O[C@@H]2C1=O	0.366	-0.385	-0.681	-0.328	1.44	1.89	-1.06	1.34	-0.173	-0.78 (inactive)
CON=C[C@@H](C)[C@H](OCc1ccccc1)C(C)C	-0.032	-1.2	0.119	-0.734	0.359	0.211	-1.1	0.347	-0.195	0.592 (inactive)
CCCNC(=O)OC[C@H]1O[C@H](CCON=Cc2ccc(C(=O)N3[C@H](c4ccc(C)cc4)[C@@H](C)CC[C@H]3C(=O)OC)cc2)C=C[C@@H]1Oc1ccc(OC)cc1	1.77	0.838	0.315	0.88	0.277	0.666	-0.195	0.58	0.236	0.407 (inactive)
CCCCC#C[C@@H]1C=C[C@H](OC(C)=O)[C@@H](COC(C)=O)O1	0.113	0.283	-0.0443	0.88	0.248	0.316	-0.79	0.487	0.219	-1.41 (inactive)
COc1ccc(COC(=O)NN=C2C[C@@H](O)[C@@H](O)[C@@H]3[C@@H]4C(=O)N(Cc5ccccc5)C(=O)[C@@H]4CC[C@H]23)cc1	-0.382	-0.111	0.0115	-0.519	-0.311	-0.977	0.235	-0.403	0.266	0.893 (inactive)
CC(C)CCN1CCc2nc(COc3ccccc3)c3c(c2C1)CO[C@@H](C)C3	0.683	0.132	0.233	0.602	0.0413	-0.0961	1.71	0.0377	0.451	-0.781 (inactive)
CC(C)CON=C1C[C@@H](O)[C@@H](O)[C@@H]2[C@@H]3C(=O)N(Cc4ccc5c(c4)OCO5)C(=O)[C@@H]3CC[C@H]12	0.193	0.689	0.0874	0.237	0.707	0.914	-0.72	0.831	-0.0178	1.26 (inactive)
COc1cccc([C@H]2Oc3ccc(OC)cc3C(=NOC[C@@H](C)[C@H](OCc3ccccc3)C(C)C)[C@@H]2O)c1	1.78	0.321	0.0885	0.069	0.232	0.0521	-0.789	0.709	0.872	-0.0981 (inactive)
O=C1[C@H]2[C@H]3[C@H](O)[C@H](O)CC(=NOC[C@@H](O)COCc4ccco4)[C@H]3CC[C@H]2C(=O)N1Cc1ccccc1	-0.267	-0.429	-0.326	-1.55	0.691	0.633	-0.287	0.496	-0.438	0.737 (inactive)
